Several values for one entry are separate records, joined by “and”; a condition that tells them apart may be missing. Equal entries are not always repeated. Records with an inconclusive call do not appear. Activity calls are given as the source filed them. Unless noted, calls follow the shape of the dose curve; as a rule, active = well fitted cell-killing curve with a large enough effect; inconclusive = small, poorly fitted or top-dose-only effect, or effect the other way; inactive = no such curve, though single readings can be large or run the other way.

Assay [1] is described as follows: Quantitative High-Throughput drug screen in 47 multiple myeloma cell lines against the NCATS MIPE library collection: OCIMY7_PLB cell viability assay (AID 1918987). Also: nearly all actives have a fitted effect of over 65% in size. In a few lines: (§1)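 500 cells/well per myeloma line exposed to pinned MIPE 4.0 compounds for 48 h at 37 °C, 5% CO2. Viability read as ATP by CellTiter-Glo luminescence, normalised to DMSO-only (100%) and media-only (0%) wells.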

A short description of assay [2]: Quantitative High-Throughput drug screen in 47 multiple myeloma cell lines against the NCATS MIPE library collection: OPM1_PLB cell viability assay (AID 1918989). Also: nearly all actives have a fitted effect of over 40% in size. In a few lines: as §1
Assay [3] is described as follows: Quantitative High-Throughput drug screen in 47 multiple myeloma cell lines against the NCATS MIPE library collection: SKMM1_PLB cell viability assay (AID 1919863). Also: nearly all actives have a fitted effect of over 35% in size. The note with it: SKMM1 myeloma viability, CellTiter-Glo ATP, 48 h; viability: stronger effect = lower value. In a few lines: as §1
For orientation: In ATP-based viability assays light output follows the ATP content of the culture.

Assay [4] in a line: Quantitative High-Throughput drug screen in 47 multiple myeloma cell lines against the NCATS MIPE library collection: U266_ATCC cell viability assay (AID 1919864). Also: nearly all actives have a fitted effect of over 35% in size. The gist of the method:
as §1

Assay [5] can be described thus: Quantitative High-Throughput drug screen in 47 multiple myeloma cell lines against the NCATS MIPE library collection: XG1_PLB cell viability assay (AID 1919866). Also: nearly all actives have a fitted effect of over 35% in size. The gist of the method: as §1
Assay [6] can be described thus: Quantitative High-Throughput drug screen in 47 multiple myeloma cell lines against the NCATS MIPE library collection: VP6_DJ cell viability assay (AID 1919867). Also: nearly all actives have a fitted effect of over 40% in size. The gist of the method:
as §1

A short description of assay [7]: Quantitative High-Throughput drug screen in 47 multiple myeloma cell lines against the NCATS MIPE library collection: UTMC2_PLB cell viability assay (AID 1919868). Also: nearly all actives have a fitted effect of over 55% in size. The note with it: CellTiter-Glo ATP luminescence, 48 h; viability (% of DMSO control): at 45.8 µM (top of the series) unless noted. The gist of the method:
as §1

Assay [8] can be described thus: Quantitative High-Throughput drug screen in 47 multiple myeloma cell lines against the NCATS MIPE library collection: PE2_PLB cell viability assay (AID 1919869). Also: nearly all actives have a fitted effect of over 35% in size. The gist of the method: as §1
The nature of assay [9]: Quantitative High-Throughput drug screen in 47 multiple myeloma cell lines against the NCATS MIPE library collection: PCM6_Riken cell viability assay (AID 1919870). Also: nearly all actives have a fitted effect of over 30% in size. The gist of the method:
as §1

Assay [10] can be described thus: Quantitative High-Throughput drug screen in 47 multiple myeloma cell lines against the NCATS MIPE library collection: RPMI8226_ATCC cell viability assay (AID 1919871). Also: nearly all actives have a fitted effect of over 30% in size. In a few lines:
as §1

Assay [11] is described as follows: Quantitative High-Throughput drug screen in 47 multiple myeloma cell lines against the NCATS MIPE library collection: OPM2_DSMZ cell viability assay (AID 1919872). Also: nearly all actives have a fitted effect of over 30% in size. The gist of the method:
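CellTiter-Glo luminescence (ATP) after 48 h compound exposure, 37C/5% CO2; 500 cells/well; MIPE 4.0 approved/investigational drugs pinned in; DMSO = 100%, media only = 0% viability.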

Assay [12] in a line: Quantitative High-Throughput drug screen in 47 multiple myeloma cell lines against the NCATS MIPE library collection: KMS11_JCRBsus cell viability assay (AID 1919873). Also: nearly all actives have a fitted effect of over 50% in size. In a few lines: as §1
Assay [13] in a line: Quantitative High-Throughput drug screen in 47 multiple myeloma cell lines against the NCATS MIPE library collection: KMS28BM_JCRB cell viability assay (AID 1919874). Also: nearly all actives have a fitted effect of over 35% in size. In a few lines: as §1
Assay [14] can be described thus: qHTS drug screen for cell cycle checkpoint inhibitors in PARPi-resistant BRCA-mutant ovarian cancer cell lines. (AID 1963452; calls by dose curve). Conditions: PEO1/OlaR viability, CellTiter-Glo luminescence, 96 h; for Z-AUC: stronger effect = lower value. In a few lines: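 PEO1, PEO4 and PEO1/OlaR ovarian cancer cells, 600 per well, exposed 96 h at 37C to a dilution series. Viability read by CellTiter-Glo luminescence, normalized to DMSO and empty wells; activity summarized as Z-AUC.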

A short description of assay [15]: Quantitative High-Throughput drug screen in 47 multiple myeloma cell lines against the NCATS MIPE library collection: OCIMY5_PLB cell viability assay (AID 1918988). Also: nearly all actives have a fitted effect of over 65% in size. In a few lines: as §1
A short description of assay [16]: Quantitative High-Throughput drug screen in 47 multiple myeloma cell lines against the NCATS MIPE library collection: XG6_PLB cell viability assay (AID 1919865). Also: nearly all actives have a fitted effect of over 40% in size. In a few lines: as §1
The nature of assay [17]: qHTS for identification of novel therapeutic agents for treatment of microphthalmiaassociated transcription factor (MiT) renal cell carcinoma (RCC) (AID 1963991; calls by dose curve;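 as to z-score: curves scaled with 100% = DMSO viability and 0% = empty wells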). The note with it: CellTiter-Glo, 48 h; for Potency: active = Z-AUC below -0.8 in all three lines; for z-score: stronger effect = lower value. In a few lines: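 UOK109/UOK124/UOK145 (TFE3 fusions, three partners); 500 cells/well; MIPE v4.0, 1912 cpds, 11 conc.; 48 h, 37 C; CellTiter-Glo, 15 min RT; lum. Norm.: DMSO 100%, empty 0%.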
In general terms: In qHTS, concentration-response curves come from the screen itself.

Assay [18] is described as follows: Quantitative High-Throughput drug screen in 47 multiple myeloma cell lines against the NCATS MIPE library collection: KMS34_JCRB cell viability assay (AID 1918985). Also: nearly all actives have a fitted effect of over 40% in size. The gist of the method: as §1
The mark [19] stands for this setting: measured here: PEO1 parental Z-AUC.
Where [20] appears, read: TFE3-RCC UOK109 viability, measured here: UOK109 Z-AUC.
Where [21] appears, read: TFE3-RCC viability, measured here: UOK124 Z-AUC.
Setting [22] is: TFE3-RCC viability, measured here: UOK145 Z-AUC.
Potency is read from the fitted curve at half-maximal effect.

For the molecule `CN1CCN(c2cc(C(=O)Nc3ccc4c(c3)-c3c(c(C(N)=O)nn3-c3ccc(F)cc3)CC4)c(Cl)cn2)CC1`, the Potency in assay [1] was 187 nM (active); in [2] it was 9350 nM (active); in assay [3], 26400 nM (active); in [4], 2960 nM (active); in assay [5] it was 3320 nM (active); in [6], 2960 nM (active). Moreover, the Potency in assay [7] was 2090 nM (active); in [8], 1480 nM (active); in assay [9], 2640 nM (active); in [10], 23500 nM (active); in assay [11], 26400 nM (active); in assay [12] it was 8330 nM (active). Moreover, the Potency in assay [13] is 8330 nM (active). Also, the Z-AUC was 0.539 (inactive) in assay [14], 0.439 in assay [14] (setting [19]) and -0.0103 in assay [14] (measured here: PEO4 Z-AUC).

For the molecule `Cc1c(NC(=O)OC[C@@H]2COCCN2)cn2ncnc(Nc3ccc4c(cnn4Cc4cccc(F)c4)c3)c12`, the Potency in assay [1] was 590 nM (active); in assay [15], 16.6 nM (active); in assay [2] it was 4180 nM (active); in [16], 37.2 nM (active); in assay [5], 83.3 nM (active); in [6], 1870 nM (active). For the same molecule, the Potency is 5260 nM (active) in assay [8], 26400 nM (active) in assay [12] and 118 nM (active) in assay [17] (TFE3-RCC UOK109 viability). Besides, the Z-AUC in assay [14] was -1.36 (inactive) and 1.21 (inactive); in assay [14] (setting [19]) it was -0.48 and 1.05; in [14] (measured here: PEO4 Z-AUC), -1.04 and 1.11. Further, the z-score in assay [17] (setting [20]) is -1.82; in [17] (setting [21]) it was -1.81; in [17] (setting [22]), -2.05.

As for `Cc1nc2cnc3ccc(C#Cc4cccnc4)cc3c2n1-c1ccc(C(C)(C)C#N)cc1`, the Potency in assay [1] is 105 nM (active); in assay [15], 6620 nM (active); in assay [2] it was 52.6 nM (active); in assay [3], 3720 nM (active); in assay [16], 10.5 nM (active); in [6], 74.3 nM (active). For the same molecule, the Potency in assay [7] is 20.9 nM (active); in assay [8], 13.2 nM (active); in assay [9], 66.2 nM (active); in assay [11], 187 nM (active); in [13], 372 nM (active); in assay [17] (TFE3-RCC UOK109 viability) it was 118 nM (active). The Z-AUC in assay [14] was -0.114 (inactive); in [14] (setting [19]), -0.259; in [14] (measured here: PEO4 Z-AUC), -0.412. In addition, the z-score in [17] (setting [20]) is -1.96; in [17] (setting [21]), -4.34; in assay [17] (setting [22]), -2.15.

As for `CC(C)c1ccccc1Cc1cc(C(=O)Nc2ccc(S(=O)(=O)c3ccccc3C(C)(C)C)cc2)c(O)c(O)c1O`, the Potency is 4690 nM (active) in [1]; 4690 nM (active) in assay [15]; 9350 nM (active) in [2]; 13200 nM (active) in assay [3]; 13200 nM (active) in assay [4]; 3720 nM (active) in assay [5]. Besides, the Potency in assay [6] is 5260 nM (active); in assay [7] it was 4690 nM (active); in assay [8] it was 5260 nM (active); in assay [9], 7430 nM (active); in [12], 5260 nM (active); in assay [13], 10500 nM (active). For the same molecule, the Z-AUC in [14] was 0.413 (inactive); in assay [14] (setting [19]) it was 0.393; in [14] (measured here: PEO4 Z-AUC), 0.535.

Take `COc1ccc2c(OCc3nnc4ccc(-c5ccccc5)nn34)ccnc2c1`: the Potency result in assay [18], in [4], in assay [5], in [9], in [10] and in [11] was “inactive” throughout. Also, the Potency entry in assay [12] and in assay [13] was “inactive” each time. The Potency in [8] was 1870 nM (active). Further, the Z-AUC in assay [14] is -0.0998 (inactive); in [14] (setting [19]) it was 0.23; in assay [14] (measured here: PEO4 Z-AUC), 0.516.

Turning to `C=CCn1c(=O)c2cnc(Nc3ccc(N4CCN(C)CC4)cc3)nc2n1-c1cccc(C(C)(C)O)n1`, the Potency in assay [18] was 14.8 nM (active); in assay [2], 590 nM (active); in assay [5] it was 166 nM (active); in assay [6], 372 nM (active); in assay [7], 148 nM (active); in assay [8], 235 nM (active). Further, the Potency in assay [9] was 469 nM (active); in assay [10], 2350 nM (active); in [11], 1180 nM (active); in assay [12], 264 nM (active); in assay [13] it was 418 nM (active); in [14] it was 138 nM (active). The Z-AUC is -1.63 in [14] (setting [19]) and -1.42 in assay [14] (measured here: PEO4 Z-AUC).

The values are drawn from PubChem BioAssay (NCATS).
